# Measured values reported in ChEMBL document CHEMBL3988442, “University of Dundee, Small-Polar-MMV Screening Library” (2021).
# Screen size: about 48,000 compounds; about 13,000 (27%) showed an effect of 50% or more. This is one part of the list.
# System: Wolbachia pipientis
# Test: Anti-Wolbachia Cell-Based Screen
# Type: functional
# Parameters: scale not given: in the data most compounds retested in dose-response had high values
# Settings: 5 µM
row,SMILES,Percent Effect [%]
1,COc1ccc2c(ccn2CCC(=O)O)c1,-1.885
2,CCOC(C)c1nc(Cn2cc(-n3cccc3)cn2)cs1 (stereo not drawn),-7.68
3,O=C1NC(C(=O)NCc2cccnc2Oc2ccc(F)cc2F)CO1 (stereo not drawn),106.1
4,CN(C)CC(=O)NC1CC(C)(C)Cc2nc(C(C)(C)C)ncc21 (stereo not drawn),106.4
5,CCCc1nc(C(=O)NCCN2CCC(c3ccccc3C)C2)cs1 (stereo not drawn),-11.15
6,Cc1nnc(NC(=O)NCc2ccc(N3CCOCC3)nc2)s1,89.19
7,CC(C)n1nc(CN2CCOCC2)c2c1CN(Cc1ccsc1)C2.O=C(O)C(F)(F)F.O=C(O)C(F)(F)F,-3.193
8,O=C(NCc1ccccc1)N1C[C@H]2C[C@H](C(=O)N3CCCC3)[C@@H](C1)O2,8.283
9,CC(C)CNC(=O)C[S+]([O-])Cc1csc(C2CCCCC2)n1 (stereo not drawn),-4.765
10,COC(=O)C(CNC(=O)Nc1nncs1)Cc1cccc(C)c1 (stereo not drawn),-9.936
11,CS(=O)(=O)NCc1cncc2c1CCN(C(=O)c1cccnc1)C2.Cl.Cl,94.15
12,COCCN1CCC2(COCCN(C(=O)Cc3cccs3)C2)C1.O=C(O)C(F)(F)F (stereo not drawn),3.842
13,COc1ccc(SC(C)C(=O)N2CCC(C(=O)N3CCCC3)CC2)cc1 (stereo not drawn),-0.009577
14,CCc1n[nH]c(C(=O)NCCn2nccc2C)c1C,177.1
15,O=C(Cc1ccc(O)cc1)N1CCCC(O)(CN2CCOCC2)CC1 (stereo not drawn),136.3
16,NC(=O)C(CNC(=O)CCc1ccccc1)Cc1ccc(F)cc1 (stereo not drawn),119.3
17,CCOC(=O)[C@]12CCCN(Cc3nccs3)C[C@H]1CN(C(C)C)C2.O=C(O)C(F)(F)F.O=C(O)C(F)(F)F,-10.51
18,O=C(CCn1ncc2ccccc21)N1CCCC(Cc2cccnc2)C1 (stereo not drawn),101.6
19,O=C(C1=CCCCC1)N1CCC2(CC1)COC(COc1ccccn1)C2.O=C(O)C(F)(F)F (stereo not drawn),-10.4
20,Cc1nc2cc(C(=O)N(CCN(C)C)CCN(C)C)ccc2n1C,-1.95
21,CC(C)CC(CNC(=O)NCc1cc[nH]n1)N1CCOCC1 (stereo not drawn),6.619
22,CCC(CCN)n1ccc(C(F)(F)F)n1 (stereo not drawn),101
23,O=C(O)C(F)(F)F.O=S(=O)(C1CC1)N1C[C@@H]2CN(Cc3ccoc3)CCO[C@@H]2C1,10.49
24,COCc1noc(-c2ccc(N(C)Cc3ccc(C)o3)nc2)n1,-8.335
25,COc1ccccc1Oc1ncccc1CNC(=O)C1(C)CCCNC1 (stereo not drawn),21.66
26,O=C(c1cnccn1)N1CCC(Oc2ncccc2Cl)CC1,33.47
27,O=C(CCc1ccccc1)N1CCCC(c2n[nH]c3nccnc23)C1 (stereo not drawn),111

row,SMILES,Percent Effect [%]
1,Cc1ccc(-c2noc(CNCC3CN(C)CCO3)n2)cc1F (stereo not drawn),8.94
2,CC(C)Cc1cc(C(=O)NCC(O)c2ccc(F)cc2)n(C)n1 (stereo not drawn),0.3453
3,CCC(C)Oc1cc(C(=O)Nc2nc(C)ns2)ccn1 (stereo not drawn),-22
4,Cc1nc(C)c(C(=O)N2CCc3c(C)cccc32)o1,-0.835
5,O=C(NCCN1CCCC1)c1nc2c(o1)CN(C(=O)c1cccnc1)C2.O=C(O)C(F)(F)F.O=C(O)C(F)(F)F,-5.766
6,CN(C)c1nc2c(c(N3CCC4(CCCNC4=O)C3)n1)CCCC2 (stereo not drawn),9.775
7,CCOCCCC(=O)Nc1ccc(OCc2noc(C3CC3)n2)cc1,20.67
8,Cc1cnn(CC2CCCN2C(=O)c2cc(C)nc3[nH]nc(C)c23)c1 (stereo not drawn),150.6
9,CCc1noc(C)c1C(=O)N1CCC2(CCCN(CC(C)(C)C)C2=O)C1 (stereo not drawn),101.6
10,CCC(CO)n1cnc2scc(C)c2c1=O (stereo not drawn),100.6
11,CC1=C[C@@H](CN2CCOCC2)[C@H](C(C)C)C[C@H]1Cc1nnc(C)o1,-6.193
12,COC(=O)c1ccc(N2CCC(N(C)c3ccccc3)CC2)nn1,-3.944
13,CNc1cc(CCNC(=O)C2CCCC2)nc(-c2ccccn2)n1,117
14,Cc1nnsc1C(=O)N1CCN(CC2CC2)[C@@H]2CS(=O)(=O)C[C@@H]21,2.438
15,CCC(=O)Nc1nnc(CCCOc2ccccc2)s1,-6.738
16,Cc1nc(C(C)(C)NCc2nnc(C(C)C)o2)sc1C,-6.227
17,COCCCNC(=O)C1(NC(=O)c2ccc3[nH]ncc3c2)CCCC1,-2
18,Cc1cncc(C2CCCN(C(=O)c3cccn3C)C2)n1 (stereo not drawn),5.721
19,CC(C)NC(=O)[C@@]12CCO[C@@H]1CCN(Cc1ccco1)C2.O=C(O)C(F)(F)F,113.3
20,NCCc1c(-c2ccccc2)[nH][nH]c1=O.O=C(O)C(=O)O,104.8
21,Cn1cc(C[C@H]2[C@H](N3CCOCC3)CCN2C(=O)c2ccc[nH]2)cn1,-3.493
22,c1cncc(NCCCNC2CCSC2)c1 (stereo not drawn),8.573
23,Cc1ccnc(CC(C)N(C)c2cc(CCN)nc(C)n2)c1 (stereo not drawn),-16.25
24,Cc1cnn(CCCNC(=O)N2CCCCC(N3CCCC3)C2)c1 (stereo not drawn),-6.749
25,Cc1ccc(C2(CN3CCCC3)CCNCC2)nc1,5.469
26,CNC(=O)Cc1csc(NC(=O)C2CSCCC(=O)N2)n1 (stereo not drawn),9.778
